Some test systems named below: NCI-H23 lung; NCI-H226 lung; NCI-H322M lung; HOP-62 NSCLC; NCI-H460 lung; HOP-92 NSCLC; NCI-H522 lung; A549/ATCC NSCLC; 786-0 renal; COLO 205 colon; DU-145 prostate; K-562 leukemia; MALME-3M melanoma; MDA-MB-231 breast; RXF 393 renal; SF-268 CNS; SF-295 CNS; SF-539 CNS; UACC-257 melanoma; M14 melanoma.
Assay in all cases: NCI-60 one-dose screen, 48 h (100 = growth as untreated, 0 = no growth, -100 = all killed)
Conditions in all cases: 10 µM unless noted

The panel holds about 83,000 compounds, 20% with a hit somewhere; the sample as a whole holds those more often.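 Activity criterion: percent growth below 10, measured after cells in 96-well plates were exposed to a single compound concentration for 48 hours.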 Values without a mark were called inactive. The source made the active and inactive calls.

Turning to `C/C(=C(\c1ccc(OCCCN(C)C)cc1)c1ccc(OC(=O)Cc2ccccc2)cc1)c1ccc(Cl)cc1`, the growth is 84.6% with NCI-H23 lung; 100% with NCI-H226 lung; 86.8% in the test on NCI-H322M lung; 78.9% with HOP-62 NSCLC; 40.8% with NCI-H460 lung; 51.8% in the test on HOP-92 NSCLC. Besides, the growth in the test on NCI-H522 lung is 67.2%; in the test with A549/ATCC NSCLC, 63.3%; in the test on 786-0 renal, 68.3%; in the test on COLO 205 colon, 50.6%; in the test with DU-145 prostate, 80.7%; with K-562 leukemia, 0.63% (active). The growth with MALME-3M melanoma was 87.6%; with MDA-MB-231 breast, 68.4%; with RXF 393 renal, 69.7%; in the test with SF-268 CNS, 77.4%; in the test on SF-295 CNS it was 79.1%; in the test on SF-539 CNS it was 82%. The figures for the growth with UACC-257 melanoma and in the test on M14 melanoma were 91.5% and 7.02% (active), respectively.

In the case of `O=S(=O)(Nc1ccc(Br)cc1)c1ccc(-c2cnc(C3CC3)o2)cc1`, the growth with NCI-H23 lung was 40.8%; in the test on NCI-H226 lung, 67.3%; in the test with NCI-H322M lung, 61.9%; with HOP-62 NSCLC, 27.1%; with NCI-H460 lung, 12.8%; with HOP-92 NSCLC it was 43%. Besides, the growth is 11% in the test on NCI-H522 lung; 40.1% in the test on A549/ATCC NSCLC; 37.8% in the test with 786-0 renal; 23.9% in the test with COLO 205 colon; 38.1% with DU-145 prostate; 11.3% with K-562 leukemia. For the same compound, the growth was 44.4% with MALME-3M melanoma; 35.2% in the test on MDA-MB-231 breast; 10.4% in the test with RXF 393 renal; 39.9% with SF-268 CNS; 28.9% in the test on SF-295 CNS; 3.63% (active) in the test on SF-539 CNS. For the same compound, the values for the growth with UACC-257 melanoma and in the test on M14 melanoma were 66.1% and 18.1%, respectively.

For the compound `COc1ccc(N/N=C/c2ccc3c(c2)Sc2ccccc2N3C)cc1`, the growth with NCI-H23 lung was 76.8%; in the test with NCI-H226 lung, -68.4% (active); in the test on NCI-H322M lung it was 77.1%; in the test with HOP-62 NSCLC, 66.9%; with NCI-H460 lung it was 28.9%; in the test with HOP-92 NSCLC, 67.5%. Also, the growth in the test with NCI-H522 lung was 46.9%; in the test with A549/ATCC NSCLC it was 57.2%; in the test on 786-0 renal, 88.4%; with COLO 205 colon, 102%; in the test with DU-145 prostate it was 58.7%; in the test with K-562 leukemia, 4.21% (active). Moreover, the growth is 107% in the test with MALME-3M melanoma; 84.2% with MDA-MB-231 breast; 105% in the test on RXF 393 renal; 53.7% with SF-268 CNS; 6.85% (active) in the test on SF-295 CNS; 57.1% in the test with SF-539 CNS. Further, the growth is 96.1% in the test on UACC-257 melanoma and 40.9% in the test on M14 melanoma.

Take `N#Cc1c(-c2ccc(Cl)cc2)nc(NN=Cc2cccc(Cl)c2)nc1N1CCOCC1`: the growth is 101% in the test with NCI-H23 lung; 91.6% in the test with NCI-H226 lung; 88.7% with NCI-H322M lung; 92.7% with HOP-62 NSCLC; 91.6% with NCI-H460 lung; 89.3% in the test on HOP-92 NSCLC. The growth was 94.5% in the test on NCI-H522 lung; 81.9% with A549/ATCC NSCLC; 70.1% in the test on 786-0 renal; 61% in the test with COLO 205 colon; 76% in the test with DU-145 prostate; 35.1% with K-562 leukemia. Moreover, the growth was 131% in the test with MALME-3M melanoma; 90.6% in the test on MDA-MB-231 breast; 61.4% in the test on RXF 393 renal; 90.3% in the test on SF-268 CNS; 102% with SF-295 CNS; 79.1% in the test with SF-539 CNS. The growth in the test on UACC-257 melanoma was 100%; in the test on M14 melanoma, 84.6%.

Take `COc1ccc(CNc2c3ccccc3nc3ccccc23)cc1OC`: the growth in the test on NCI-H23 lung was 15.1%; in the test with NCI-H226 lung it was 27.9%; in the test with NCI-H322M lung, 29.8%; in the test on HOP-62 NSCLC it was 34.5%; in the test with NCI-H460 lung it was 6.17% (active); in the test on HOP-92 NSCLC, -9.67% (active). The growth was 18.2% with NCI-H522 lung; 16.3% in the test with A549/ATCC NSCLC; 25.4% in the test on 786-0 renal; 5.3% (active) in the test on COLO 205 colon; 24.7% in the test with DU-145 prostate; 8.81% (active) with K-562 leukemia. Also, the growth was 7.92% (active) with MALME-3M melanoma; 19.4% with MDA-MB-231 breast; 3.58% (active) with RXF 393 renal; 39.6% with SF-268 CNS; 18.1% in the test with SF-295 CNS; 15.4% in the test on SF-539 CNS. For the same compound, the figures for the growth in the test on UACC-257 melanoma and in the test on M14 melanoma were 22.1% and 17.7%, respectively.

In the case of `CCOC(=O)CC1C(CNC(=O)NC)OC(n2cnc3c(NC(=O)Nc4ccccc4)ncnc32)C1O[Si](C)(C)C(C)(C)C` (stereo not given), the growth is 91.7% in the test with NCI-H23 lung; 75.9% in the test on NCI-H226 lung; 90.5% in the test with NCI-H322M lung; 78.9% with HOP-62 NSCLC; 47.6% in the test with NCI-H460 lung; 63.1% in the test with HOP-92 NSCLC. For the same compound, the growth in the test with NCI-H522 lung was 80.2%; with A549/ATCC NSCLC, 22.4%; in the test on 786-0 renal, 76.1%; in the test on COLO 205 colon, 43%; in the test on DU-145 prostate, 63.3%; with K-562 leukemia, 58.7%. Moreover, the growth in the test with MALME-3M melanoma was 55.3%; in the test on MDA-MB-231 breast it was 50.8%; with RXF 393 renal it was -45.2% (active); in the test on SF-268 CNS, 58.6%; in the test on SF-295 CNS it was 16%; in the test on SF-539 CNS it was 52.6%. Also, the growth in the test on UACC-257 melanoma is 87.5%; in the test on M14 melanoma it was 67.3%.

For `COc1cc2c(c(OC)c1OC)CCC(c1cccc(C(=O)Nc3ccccc3Br)c1)O2` (stereo not given), the growth in the test on NCI-H23 lung was 97.2%; in the test on NCI-H226 lung, 92.3%; in the test on NCI-H322M lung it was 94.9%; in the test with HOP-62 NSCLC, 92.3%; in the test on NCI-H460 lung, 104%; in the test with HOP-92 NSCLC it was 66.3%. Further, the growth with NCI-H522 lung was 80.1%; with A549/ATCC NSCLC, 81.2%; with 786-0 renal it was 76.2%; in the test with COLO 205 colon, 90.5%; in the test on DU-145 prostate, 86.7%; in the test on K-562 leukemia, 71.5%. The growth is 89.6% with MALME-3M melanoma; 83.3% in the test on MDA-MB-231 breast; 91.8% in the test with RXF 393 renal; 87.1% with SF-268 CNS; 94.9% in the test on SF-295 CNS; 83.1% with SF-539 CNS. For the same compound, the growth is 90.7% in the test on UACC-257 melanoma and 67.4% in the test with M14 melanoma.

Take `Nc1nc(Nc2ccc([N+](=O)[O-])cc2O)nc(C(Cl)(Cl)Cl)n1`: the growth was 80.1% in the test with NCI-H23 lung; 90.2% in the test on NCI-H226 lung; 96.9% in the test on NCI-H322M lung; 80% with HOP-62 NSCLC; 90.2% with NCI-H460 lung; 49.4% with HOP-92 NSCLC. In addition, the growth in the test with NCI-H522 lung is 10.9%; in the test on A549/ATCC NSCLC, 82.4%; with 786-0 renal, 97.1%; with COLO 205 colon, 107%; in the test on DU-145 prostate, 97.3%; in the test on K-562 leukemia, 28.7%. Also, the growth in the test with MALME-3M melanoma was 84.9%; in the test on MDA-MB-231 breast, 86.9%; in the test on RXF 393 renal it was 76.1%; with SF-268 CNS, 64.4%; with SF-295 CNS, 93.2%; in the test with SF-539 CNS it was 58%. Besides, the values for the growth in the test on UACC-257 melanoma and in the test on M14 melanoma were 85.7% and 74.6%, respectively.

(Values after PubChem BioAssay (NCI).)
